This is part of a sample that, as a whole, favours compounds with a hit. Of some 83,000 tested, about 20% had one in any assay.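 Testing used 96-well plates and a 48-hour single-concentration exposure. Example: -40 means 40% of the starting cells died.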 Unmarked numbers belong to inactive results. The source made the active and inactive calls. Rule for the calls: active = growth percent below 10; inactive = the rest.

Among the test systems are SR leukemia; RPMI-8226 leukemia; OVCAR-8 ovarian; OVCAR-5 ovarian; OVCAR-4 ovarian; SK-OV-3 ovarian; IGROV1 ovarian; OVCAR-3 ovarian; HS 578T breast; NCI/ADR-RES ovarian; T-47D breast; BT-549 breast; MDA-MB-435 melanoma; SW-620 colon; MCF7 breast; HCT-116 colon; HCC-2998 colon; KM12 colon.
Holding throughout (test): NCI-60 one-dose screen, 48 h (100 = growth as untreated, 0 = no growth, -100 = all killed)
Common to all, as to conditions: 10 µM unless noted

As for `COc1cc(C2=NN(C(C)=O)C(c3ccc(N(C)C)cc3)C2)cc(OC)c1OC` (centres undefined), the growth in the test with SR leukemia was 83.9%; in the test on RPMI-8226 leukemia, 99.1%; with OVCAR-8 ovarian, 95.3%; in the test with OVCAR-5 ovarian, 82.3%; with OVCAR-4 ovarian, 96.7%; in the test with SK-OV-3 ovarian, 110%. For the same compound, the growth is 76.7% in the test on IGROV1 ovarian; 124% with OVCAR-3 ovarian; 84.7% in the test with HS 578T breast; 99.2% with NCI/ADR-RES ovarian; 86.6% in the test on T-47D breast; 94.4% in the test on BT-549 breast. In addition, the growth is 94.9% in the test on MDA-MB-435 melanoma; 94.9% with SW-620 colon; 93.1% in the test on MCF7 breast; 86.9% in the test with HCT-116 colon; 102% in the test on HCC-2998 colon; 95.4% with KM12 colon.
As for `C=NNc1ccccc1`, the growth with SR leukemia was 74%; in the test on RPMI-8226 leukemia it was 97.6%; in the test on OVCAR-8 ovarian, 95.1%; with OVCAR-5 ovarian it was 109%; in the test on OVCAR-4 ovarian it was 102%; in the test with SK-OV-3 ovarian it was 102%. For the same compound, the growth in the test on IGROV1 ovarian is 88.7%; in the test on OVCAR-3 ovarian, 102%; in the test with HS 578T breast, 97.7%; in the test with NCI/ADR-RES ovarian, 84.4%; in the test with T-47D breast, 90.6%; in the test with BT-549 breast, 91.6%. The growth in the test with MDA-MB-435 melanoma is 105%; in the test with SW-620 colon, 102%; with MCF7 breast, 83.3%; in the test with HCT-116 colon, 80.7%; with HCC-2998 colon it was 94.5%; with KM12 colon, 80.5%.
As for `CC(=O)N(Cc1ccccc1)c1nc2ccc(O)c(CN(C)C)c2s1`, the growth is 106% in the test with SR leukemia; 95.2% in the test with RPMI-8226 leukemia; 103% in the test with OVCAR-8 ovarian; 100% in the test on OVCAR-5 ovarian; 97.6% with OVCAR-4 ovarian; 104% with SK-OV-3 ovarian. For the same compound, the growth with IGROV1 ovarian was 93.9%; in the test with OVCAR-3 ovarian it was 105%; in the test on HS 578T breast it was 92.6%; in the test with NCI/ADR-RES ovarian, 93.5%; in the test with T-47D breast, 85.2%; in the test on BT-549 breast, 96.6%. Moreover, the growth is 99.7% in the test on MDA-MB-435 melanoma; 94.7% in the test on SW-620 colon; 87.8% in the test on MCF7 breast; 102% in the test with HCT-116 colon; 105% in the test with HCC-2998 colon; 102% in the test with KM12 colon.
On to `COC(=O)/C=C1/SC(=Nc2cccc(Cl)c2)N(CCc2c[nH]c3ccc(O)cc23)C1=O`, for which the growth with SR leukemia was -8.45% (active); with RPMI-8226 leukemia, -23.9% (active); in the test with OVCAR-8 ovarian, -4.55% (active); in the test on OVCAR-5 ovarian, 58.7%; with OVCAR-4 ovarian, 24.9%; with SK-OV-3 ovarian, 86.6%. For the same compound, the growth with IGROV1 ovarian is 4.15% (active); with OVCAR-3 ovarian, 3.41% (active); with HS 578T breast, 27.7%; in the test with NCI/ADR-RES ovarian, 18.4%; with T-47D breast, 12.6%; in the test with BT-549 breast it was 0.746% (active). Further, the growth in the test with MDA-MB-435 melanoma is 15.9%; in the test with SW-620 colon, 0.219% (active); with MCF7 breast, 15.9%; in the test on HCT-116 colon it was -33% (active); with HCC-2998 colon, 2.25% (active); in the test on KM12 colon it was 18.9%.
As for `CCNC(=O)Oc1ccc(/C(=C(/C)Cc2ccc(OC)cc2)c2ccc(OCCN3CCCCCC3)cc2)cc1`, the growth is -51.7% (active) in the test on SR leukemia; 20.3% in the test with RPMI-8226 leukemia; 75.4% with OVCAR-8 ovarian; 94.8% in the test with OVCAR-5 ovarian; 87.9% in the test on OVCAR-4 ovarian; 87.7% in the test on SK-OV-3 ovarian. Moreover, the growth with IGROV1 ovarian was 78%; in the test with OVCAR-3 ovarian, 59.5%; in the test with HS 578T breast, 67.2%; with NCI/ADR-RES ovarian it was 76.7%; with T-47D breast, 35.9%; in the test with BT-549 breast, 89.1%. For the same compound, the growth was 81.6% in the test with MDA-MB-435 melanoma; 70.7% with SW-620 colon; 22.2% in the test on MCF7 breast; 56.3% with HCT-116 colon; 63.3% in the test with HCC-2998 colon; 53.9% with KM12 colon.
As to `CC(=O)Nc1c(Cl)cc(Cl)c2c1Cc1cc([N+](=O)[O-])ccc1-2`, the growth was 47.9% in the test on SR leukemia; 87.1% in the test with RPMI-8226 leukemia; 74.8% in the test with OVCAR-8 ovarian; 108% with OVCAR-5 ovarian; 9.59% (active) in the test on OVCAR-4 ovarian; 87.3% in the test with SK-OV-3 ovarian. Moreover, the growth in the test with IGROV1 ovarian was 91.2%; with OVCAR-3 ovarian, 80.5%; in the test on HS 578T breast, 65.4%; in the test with NCI/ADR-RES ovarian, 83.5%; in the test with T-47D breast, 70.6%; in the test on BT-549 breast it was 92.7%. Also, the growth in the test on MDA-MB-435 melanoma was 85.9%; with SW-620 colon, 80.6%; in the test with MCF7 breast, 76.8%; with HCT-116 colon, 45.8%; with HCC-2998 colon it was 94.3%; in the test on KM12 colon it was 86.4%.
In the case of `Cc1ccc(C)n1/C=C/n1c(C)ccc1C`, the growth was 122% in the test with SR leukemia; 78.6% in the test with RPMI-8226 leukemia; 99.3% in the test with OVCAR-8 ovarian; 101% with OVCAR-5 ovarian; 98.4% in the test on OVCAR-4 ovarian; 100% in the test with SK-OV-3 ovarian. Further, the growth was 16.2% in the test with IGROV1 ovarian; 146% in the test on OVCAR-3 ovarian; 113% in the test on HS 578T breast; 92.4% in the test with NCI/ADR-RES ovarian; 90.5% in the test on T-47D breast; 91% with BT-549 breast. For the same compound, the growth was 91.9% in the test with MDA-MB-435 melanoma; 110% in the test with SW-620 colon; 106% in the test on MCF7 breast; 104% with HCT-116 colon; 95% in the test with HCC-2998 colon; 109% with KM12 colon.
As for `COc1ccc(C2CC(c3ccc(Nc4nc(Nc5ccc(F)cc5)nc(Nc5ccc(F)cc5)n4)cc3)=NN2C(C)=O)cc1` (centres undefined), the growth in the test on SR leukemia is 16.4%; in the test with RPMI-8226 leukemia, 7.18% (active); in the test on OVCAR-8 ovarian, 90.3%; with OVCAR-5 ovarian it was 87.6%; in the test on OVCAR-4 ovarian it was 98.1%; with SK-OV-3 ovarian it was 131%. Besides, the growth with IGROV1 ovarian was 101%; in the test with OVCAR-3 ovarian, 97.9%; in the test on HS 578T breast it was 111%; with NCI/ADR-RES ovarian, 80.5%; with T-47D breast, 69.8%; with BT-549 breast, 96.2%. The growth in the test on MDA-MB-435 melanoma was 92.1%; with SW-620 colon, 101%; in the test with MCF7 breast, 98.9%; in the test with HCT-116 colon, 93.5%; in the test on HCC-2998 colon, 37.6%; with KM12 colon, 95.3%.

The values above are taken from PubChem BioAssay (NCI).
